Each compound was assayed against Luciferin 4-monooxygenase (Photinus pyralis) (UniProt P08659) (assay: firefly luciferase enzyme inhibitors, primary screen, biochemical, luminescence, purified enzyme, 2006 set (AID 1141;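 further: cell-free assay with purified firefly luciferase at 100 ng per well in PBS; test concentration not given here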)). Conditions: SteadyGlo luminescence, 30 min, higher = more signal, called active from +8 up or from −8 down.
Luciferin 4-monooxygenase (Photinus pyralis), sequence (P08659 whole entry, looked up): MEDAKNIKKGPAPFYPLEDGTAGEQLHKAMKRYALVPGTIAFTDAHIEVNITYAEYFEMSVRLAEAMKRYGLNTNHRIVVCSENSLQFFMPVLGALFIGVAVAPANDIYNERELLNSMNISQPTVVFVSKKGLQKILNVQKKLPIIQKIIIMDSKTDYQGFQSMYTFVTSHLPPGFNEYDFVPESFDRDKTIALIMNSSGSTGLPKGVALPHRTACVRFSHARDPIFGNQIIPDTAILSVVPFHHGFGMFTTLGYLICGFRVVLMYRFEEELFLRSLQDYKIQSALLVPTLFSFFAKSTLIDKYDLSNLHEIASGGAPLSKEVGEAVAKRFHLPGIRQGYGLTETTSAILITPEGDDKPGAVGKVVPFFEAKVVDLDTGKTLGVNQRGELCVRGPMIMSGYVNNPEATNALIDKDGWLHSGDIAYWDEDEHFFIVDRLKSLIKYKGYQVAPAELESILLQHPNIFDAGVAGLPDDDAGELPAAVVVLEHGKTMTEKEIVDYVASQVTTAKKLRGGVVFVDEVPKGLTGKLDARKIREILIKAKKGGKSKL

z-score, inactive:
COc1ccc([Si](C)(C)[C@@H]2[C@@H](CCO)O[C@]3(C(=O)N(Cc4cccc(N5CCOC5=O)c4)c4ccccc43)[C@H]2C)cc1 -0.335, COCCOC(=O)N1C(=O)[C@@]2(c3ccccc31)[C@H](C(N)=O)[C@H]1C(=O)O[C@H](c3ccccc3)[C@H](c3ccccc3)N1[C@@H]2c1ccc(O)cc1 -1.65, O=C1C[C@@](C(=O)NCc2ccccc2)(c2ccc([N+](=O)[O-])cc2)[C@@H](c2ccc(CO)cc2)N1CC12CC3CC(CC(C3)C1)C2 -0.756, COCC(=C=CC[C@H](O)c1cccc(OCCO)c1)CCO 0.415, COCCCNC(=O)[C@@]1(Cc2ccccc2CN=[N+]=[N-])N=C(c2ccc(OCCCO)cc2)O[C@H]1c1ccccc1CN=[N+]=[N-] -2.66, COC(=O)[C@]1(Cc2ccccc2)N=C(c2ccc(OCCCO)cc2)O[C@@H]1c1ccccc1N=[N+]=[N-] -4.8, COC(=O)[C@@]1(Cc2ccc(F)cc2)[C@H]2c3cc(C(=O)N(C)C)n(Cc4ccc(C)o4)c3C[C@H]2CN1C(=O)c1ccccc1 0.483, CC(C)=CCCC(C)=CC(O)C1C=CC2C(=O)N(c3ccccc3)C(=O)C2N1Nc1ccc(C(C)C)cc1 (centres undefined) 0.43, COc1ccccc1CN1C(=O)c2ccccc2[C@@H](C(=O)NCc2ccccc2)[C@@H]1c1ccc(CO)cc1 -0.898, CC#CC(=O)Oc1ccc(Br)cc1C=CC(=O)OCC -0.39, O=C(NC1CC1)[C@@H]1c2ccccc2C(=O)N(C2Cc3ccccc3C2)[C@H]1c1ccc(CO)cc1 0.659, COCCCNC(=O)[C@@H]1c2ccccc2C(=O)N(Cc2ccccc2OC)[C@H]1c1ccc(CO)cc1 1.43, O=C(O)[C@H](Cc1ccccc1)n1cc(-c2ccccc2)nn1 0.899, C=CC[C@]1(C(=O)NCc2ccccc2)N=C(c2ccc(OCCCO)cc2)O[C@H]1c1ccccc1CN=[N+]=[N-] -0.238, CN1C(=O)C2C=CC(C(O)c3ccc(F)cc3)N(N(c3ccccc3)c3ccccc3)C2C1=O (centres undefined) 0.0492, C=CCC(OC(C)=O)[C@@H]1[C@@H](N(Cc2ccc(-c3cccc(C(F)(F)F)c3)o2)C(=O)Cc2ccc(OC)cc2)c2cc(OCCCO)ccc2N1C(=O)c1ccc2ccccc2c1 (some centres undefined) 0.535, CN(C)CCCCCCNC(=O)[C@@H]1C[C@@H]2C(=O)N[C@@H](CCCC[N+](C)(C)C)C(=O)N2[C@@H]1c1ccc(O)cc1 -0.882, CC(C)CNC(=O)[C@@]1(Cc2ccccc2I)c2ccccc2C(=O)N(Cc2ccccc2C(F)(F)F)[C@H]1c1ccc(CO)cc1 0.654, C=CC[C@]1(C(N)=O)N=C(c2ccc(OCCCO)cc2)O[C@H]1c1ccccc1 0.004, COCCCNC(=O)[C@@]1(Sc2ccc(C)cc2)CC(=O)N(Cc2ccccc2Cl)[C@@H]1c1ccc(CO)cc1 1.14, CCCC=C(CCC)[C@@H](NC(=O)OCC(C)C)c1ccccc1 0.936, OCC1C=C(/C=C/c2ccccc2)CN1Cc1ccccc1Br (centres undefined) -1.05, CN1C(=O)C2C=CC(C(O)C=Cc3ccc([N+](=O)[O-])cc3)N(Nc3ccccc3)C2C1=O (centres undefined) -1.02, COC(=O)[C@@]1(Cc2ccccc2)[C@H]2c3cc(C(=O)N4CCCC4)n(Cc4ccc(O)c(OC)c4)c3C[C@H]2CN1C(=O)c1ccccc1 1.04, CN(C)CCCCCCNC(=O)[C@@H]1C[C@@H]2C(=O)N3CCC[C@H]3C(=O)N2[C@@H]1c1ccc(O)cc1 -0.934, C[N+](C)(C)CCCC[C@@H]1NC(=O)[C@H]2C[C@@H](C(=O)NCCCCCCNC(=O)CS)[C@@H](c3ccc(O)cc3)N2C1=O 0.24, COC(=O)C(CC#Cc1ccc2c(c1)[C@]1(C(=O)N2)[C@H](c2ccccc2OCCO)N2[C@H](c3ccccc3)[C@H](c3ccccc3)OC(=O)[C@H]2[C@@H]1C(=O)O)C(=O)OC -2.37, NCCCCCNC(=O)[C@H]1C[C@H]2C(=O)N3CCC[C@H]3C(=O)N2[C@H]1c1ccc(O)cc1 -0.462, C=CCC(OC(C)=O)[C@@H]1[C@@H](N(Cc2ccc(-c3ccccc3)cc2)C(=O)Cc2ccc(F)cc2)c2cc(OCCCO)ccc2N1C(=O)c1ccc2ccccc2c1 (some centres undefined) -0.87
